“And” between values parts separate entries of the source, which are not always exact repeats. Equal values may be shown once. Inconclusive results are not listed. Some compounds were tested as several samples or in several runs, with calls that do not always agree. The source made the active and inactive calls. Calls come from the whole dose curve.
How the values were obtained:
[1] = target: Acetylcholinesterase (Homo sapiens) (UniProt P22303); experiment: Acetylcholinesterase (AChE) small molecule antagonists: colormetric cell-based qHTS assay (AID 1347395); note: nearly all actives have a fitted effect of over 30% in size; note: potency is the fitted concentration of half-maximal effect
Acetylcholinesterase (Homo sapiens), sequence (P22303 whole entry, looked up): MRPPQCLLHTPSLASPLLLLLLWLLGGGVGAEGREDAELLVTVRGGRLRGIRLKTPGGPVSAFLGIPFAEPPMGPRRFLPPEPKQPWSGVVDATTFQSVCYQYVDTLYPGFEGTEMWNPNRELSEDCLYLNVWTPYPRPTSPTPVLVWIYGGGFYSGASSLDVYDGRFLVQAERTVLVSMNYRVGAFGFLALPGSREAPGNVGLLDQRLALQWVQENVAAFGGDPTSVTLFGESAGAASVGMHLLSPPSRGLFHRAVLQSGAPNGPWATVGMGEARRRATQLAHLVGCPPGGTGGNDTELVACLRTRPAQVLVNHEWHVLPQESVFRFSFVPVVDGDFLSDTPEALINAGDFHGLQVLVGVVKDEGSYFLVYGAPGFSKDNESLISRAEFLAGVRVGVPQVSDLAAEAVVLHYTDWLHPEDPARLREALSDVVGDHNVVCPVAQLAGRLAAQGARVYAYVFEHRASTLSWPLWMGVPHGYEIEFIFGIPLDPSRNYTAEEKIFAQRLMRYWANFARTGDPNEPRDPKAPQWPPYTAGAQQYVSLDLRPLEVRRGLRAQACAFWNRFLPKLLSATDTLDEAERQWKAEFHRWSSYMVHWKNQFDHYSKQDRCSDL
Method in brief: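 SH-SY5Y cells; cpd 30 min 37 C; + DTNB/acetylthiocholine, 90 min 37 C; colorimetric thiocholine read; qHTS.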

[2] = target: Acetylcholinesterase (Homo sapiens) (UniProt P22303); experiment: Acetylcholinesterase (AChE) small molecule antagonists: enzyme-based qHTS assay (AID 1347397); settings: Potency: AChE enzyme activity inhibition; outcome: AChE enzyme activity inhibition; note: nearly all actives have a fitted effect of over 55% in size; note: potency is the fitted concentration of half-maximal effect
Method in brief: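 In this quantitative HTS, compounds from the Tox21 10K collection were preincubated 30 min at ambient temperature with recombinant human AChE dispensed at 50 mU/mL. Hydrolysis of acetylthiocholine was then followed for 10 min by DTNB colour development.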

[3] = target: Acetylcholinesterase (Homo sapiens) (UniProt P22303); experiment: Acetylcholinesterase (AChE) small molecule antagonists: fluorescence cell-based qHTS assay (AID 1347398); settings: Potency: AChE activity; outcome: AChE activity; note: nearly all actives have a fitted effect of over 50% in size; note: potency is the fitted concentration of half-maximal effect
Method in brief: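 Cells (SH-SY5Y) attached overnight, were dosed with compound or DMSO vehicle for 30 min at 37 C, and then incubated 40 min at room temperature with acetylthiocholine and Thiolite Green; green fluorescence indexed AChE activity.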

[4] = target: Acetylcholinesterase (Homo sapiens) (UniProt P22303); experiment: Acetylcholinesterase (AChE) small molecule antagonists: enzyme-based qHTS assay with human liver microsomes (AID 1347399); settings: Potency: qHTS inhibition; outcome: qHTS inhibition; note: nearly all actives have a fitted effect of over 60% in size
Method in brief: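 Recombinant human AChE (50 mU/mL in the enzyme mix) and human liver microsomes (0.25 mg/mL final) were preincubated with compound and NADPH (0.25 mg/mL final) for 30 min at 37 C. Acetylthiocholine/DTNB was then added; thiocholine was read colorimetrically after 10 min at room temperature.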

Measured: Potency

NCc1cccc(CN)c1
inactive: all assays above

Cc1ccccc1Cl
inactive: all assays above

CN(C)C(=S)SC(=S)N(C)C
inactive: [2] | [4]
56.4 µM (active) and inactive: [1]
35.6 µM (active) and inactive: [3]

CCNc1ccccc1
inactive: all assays above

COc1ccc(NC(=O)CC(C)=O)cc1
inactive: all assays above

CCCCCCCCCCCCCCCCCC#N
inactive: all assays above

O=C1c2ccccc2C(=O)c2c(O)c(O)cc(O)c21
inactive: all assays above

Sc1nc(S)nc(S)n1
inactive: all assays above

CCCCCCCN
inactive: all assays above

CC(C)CCCC(=O)O
inactive: all assays above

CCCCC(CC)COC(=O)CCCCCCCCC(=O)OCC(CC)CCCC (stereo not given)
inactive: all assays above

O=S1(=O)c2cccc3cccc(c23)N1CCCN1CCN(c2ccc(F)cc2)CC1
inactive: all assays above

C1CCC2OC2C1 (stereo not given)
inactive: all assays above

O=C(O)c1ccc(Cl)c(Cl)c1
inactive: all assays above

NC(=O)COCCN1CCN(C(c2ccccc2)c2ccc(Cl)cc2)CC1 (stereo not given)
inactive: all assays above

CCCCOCCOC(=O)COc1cc(Cl)c(Cl)cc1Cl
inactive: all assays above

CC(O)CC(C)(C)O (stereo not given)
inactive: all assays above

CC1(C)C(=O)N(Br)C(=O)N1Br
inactive: all assays above

CN(C)c1ccc(C2(c3ccc(N(C)C)cc3)OC(=O)c3cc(N(C)C)ccc32)cc1
inactive: all assays above

CCCCC(CC)CN1CN(CC(CC)CCCC)CC(C)(N)C1 (stereo not given)
inactive: all assays above

CC(C)Cc1nccs1
inactive: all assays above

Cc1cc(Nc2ccc(O)cc2)ccc1N
inactive: all assays above

O=C[C@H](O)[C@H](O)[C@H](O)CO
inactive: all assays above

c1ccc2cnncc2c1
inactive: all assays above

c1cc(N(CC2CO2)CC2CO2)ccc1OCC1CO1 (stereo not given)
inactive: all assays above

O=c1oc(=O)c2cc3c(=O)oc(=O)c3cc12
inactive: all assays above

C=CC(=O)OCC(C)OCC(C)OCC(C)OC(=O)C=C (stereo not given)
inactive: all assays above

CCCCCCOc1cc(C)c(O)c(C)c1C
inactive: all assays above

O=C1O[C@H]([C@H](O)CO)C(O)=C1O
inactive: all assays above

CCCCCCCCCCCCCC[n+]1ccccc1
active: [1] 31.7 µM | [2] 56.4 µM | [3] 20 µM
inactive: [4]

O=C1CCC(N2C(=O)c3ccccc3C2=O)C(=O)N1 (stereo not given)
inactive: all assays above

C=CC(=O)OCCOCCOCCOCCOC(=O)C=C
inactive: all assays above

Cc1ccc2ccc(Cl)cc2n1
inactive: all assays above

C1CSCCS1
inactive: all assays above

FC(F)(F)c1ccc(Cl)c(Cl)c1
inactive: all assays above

O=[Se](O)O
inactive: all assays above

CC(C)(C)[C@@H](O)[C@@H](Cc1ccc(Cl)cc1)n1cncn1
inactive and 71 µM (active): [1]
inactive: all other assays above

O=S1(=O)CCCO1
inactive: all assays above

Cc1ccccc1C(OCCN(C)C)c1ccccc1 (stereo not given)
inactive: all assays above

C/C=C/c1ccc(OC)c(OC)c1
inactive: all assays above

C1N2CN3CN1CN(C2)C3
inactive: all assays above

NS(=O)(=O)c1cc2c(cc1Cl)NC=NS2(=O)=O
inactive: all assays above

CCC=O
inactive: all assays above

NC(=O)NC(=O)Cc1ccccc1
inactive: all assays above

OCC1CCC(CO)CC1 (stereo not given)
inactive: all assays above

NC(=O)OCC(COC(N)=O)c1ccccc1
inactive: all assays above

CN1Cc2cc(C(=O)N3CCC(C4CCNCC4)CC3)ccc2NC(CC(=O)O)C1=O (stereo not given)
inactive: all assays above

O=C1OCc2ccccc21
inactive: all assays above

CNCCC(Oc1ccccc1OC)c1ccccc1 (stereo not given)
inactive: all assays above

CCOc1ccc(NC(N)=O)cc1
inactive: all assays above

CC(=O)c1ccc2c(c1)N(CCCN(C)C)c1ccccc1S2
inactive: all assays above

CC(=O)OCC(=O)[C@@]1(O)CC[C@H]2[C@@H]3CCC4=CC(=O)CC[C@]4(C)[C@H]3C(=O)C[C@@]21C
inactive: all assays above

Oc1cccc(O)c1
inactive: all assays above

CCCCCCCCOc1ccccc1C(=O)Nc1ccc(C(=O)OCC[N+](C)(CC)CC)cc1
active: [1] 24.5 µM | [2] 38.9 µM | [3] 12.3 µM
inactive: [4]

SCCOCCOCCS
inactive: all assays above

Oc1ccc(O)c2c(O)cccc12
inactive: all assays above

COc1cc(/C=C/C(=O)O[C@H]2CC[C@]34C[C@]35CC[C@]3(C)[C@@H]([C@H](C)CCC=C(C)C)CC[C@@]3(C)[C@@H]5CC[C@H]4C2(C)C)ccc1O
inactive: all assays above

CC(C)CCOCCC(C)C
inactive: all assays above

CC(=O)/C=C/C1C(C)=CCCC1(C)C (stereo not given)
inactive: all assays above

C=CC(=O)OCC(CO)(COC(=O)C=C)COC(=O)C=C
inactive: all assays above

From PubChem BioAssay (Tox21)
